The test system of assay [1] is Sporothrix brasiliensis CBS 133006. Description: growth inhibition relative to untreated control; higher = more growth inhibition (more antifungal activity), active = 80 or more; extreme values may be limits of the assay. The conditions noted are these: 1 µM; 48 h. The method, boiled down:
(§1)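 Each value is the percent growth inhibition compared with cells left untreated. Reference isolates were grown as yeast-form cells in brain heart infusion broth with 2% glucose for 7 days at 36°C, then exposed at 1 x 10^5 CFU/ml to library compounds at a final 1 μM for 48 h at 35°C in 5% CO2. Growth was inspected visually under an inverted light microscope and quantified by spectrophotometric readings, with runs in quadruplicate.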

The test system of assay [2] is Sporothrix schenckii ATCC 32286. The description is as above. As to conditions: 1 µM; 48 h. The gist of the method: as §1

Structures are written as SMILES. Unmarked numbers belong to inactive results.

In the case of `N#Cc1ccc(-c2ccc(OCC(N)=O)cc2)cc1`, the figures for the growth inhibition in assay [1] and in assay [2] were 19.2% and 0%, respectively.
On to `Nc1ncnc2c1c(Cc1cccc3ccccc13)nn2CC1CCNCC1`, for which the growth inhibition in assay [1] and in assay [2] was 0% each time.
As to `CC(C(=O)N1CCCC1)N1CCN(S(=O)(=O)c2ccc(C(C)(C)C)cc2)CC1` (stereo unspecified), the growth inhibition is 37.5% in assay [1] and 7% in assay [2].
As to `Cc1nc(-c2ccccn2)nc(N2CCC(Cc3ccccc3)C2)c1Cl` (stereo unspecified), the growth inhibition in assay [1] is 63%; in assay [2], 13%.
As to `CCN(CC)S(=O)(=O)c1ccc(Cl)c(C(=O)Nc2ccc3nc(C)sc3c2)c1`, the growth inhibition in assay [1] is 0.5%; in assay [2], 9.75%.
Consider `Cc1cccc(NC(=O)c2cc(S(=O)(=O)N(C)c3ccc(F)cc3)ccc2Cl)n1`, for which the growth inhibition in assay [1] was 4.25%; in assay [2], 8.25%.
With `Cn1ncc2c(N3CCOCC3)nc(NCCc3c[nH]c4ccccc34)nc21`, the growth inhibition in assay [1] is 8.25%; in assay [2] it was 0%.
`O=C(Nc1nc(-c2ccccn2)cs1)c1cncn1-c1ccccc1`: the growth inhibition is 17.5% in assay [1] and 15.2% in assay [2].
For the compound `COc1cc(Br)cc2cc(C(=O)Nc3cccc(C(F)(F)F)c3)c(=O)oc12`, the growth inhibition in assay [1] was 11.5%; in assay [2] it was 6.75%.
As for `CC(=O)NC[C@H]1CN(c2ccc(N3CCSCC3)c(F)c2)C(=O)O1`, the growth inhibition in assay [1] is 5.5%; in assay [2] it was 0%.
Take `COc1ccc(C2(C(=O)Nc3ccc(Br)cc3)CCCC2)cc1`: the growth inhibition was 59.8% in assay [1] and 13% in assay [2].
With `COc1cc(C2=NCCN2)ccc1-n1cc(-c2cccc(C3=NCCN3)c2)nn1`, the growth inhibition was 18.5% in assay [1] and 5.5% in assay [2].
For the compound `O=C(Nc1cnc2ccccc2c1)c1cccc(-n2cnnn2)c1`, the growth inhibition is 0% in assay [1] and 4.75% in assay [2].
For `Cc1cc(C)cc(COc2ccc3c(C)c(CCC(=O)O)c(=O)oc3c2C)c1`, the growth inhibition was 3.75% in assay [1] and 1.5% in assay [2].
`N#Cc1nc(-c2ccccc2F)oc1NCCc1ccccc1`: the growth inhibition in assay [1] was 3.75%; in assay [2], 0%.
On to `O=C(Nc1ccc(C(F)(F)F)c(C(F)(F)F)c1)c1cc(Cl)ccc1O`, for which the figures for the growth inhibition in assay [1] and in assay [2] were 92.5% (active) and 62%, respectively.
For `O=C(NC1CC1)c1ccc(N2CCOc3ccc(Cl)cc32)s1`, the growth inhibition in assay [1] is 7%; in assay [2] it was 11.8%.
`Cc1noc(C)c1COc1cccc(C(=O)N=c2[nH]cccc2C)c1`: the values for the growth inhibition in assay [1] and in assay [2] were 0% and 8.25%, respectively.
Regarding `O=C(Nc1ccc2c(c1)B(O)OC2)c1ccccc1C(F)(F)F`, the growth inhibition in assay [1] is 13.5%; in assay [2], 20.5%.
For `CC(C)(C(=O)Nc1ccc(F)cc1)n1cc(-c2ccccc2F)cn1`, in that order: 0% and 11%.
For the compound `CN(C)c1cc(NC(=O)Nc2ccccc2)c2ccccc2n1`, the figures for the growth inhibition in assay [1] and in assay [2] were 0% and 0.75%, respectively.
With `CCc1cc(=O)n(C)c(SC(C)C(=O)Nc2ccc(F)cc2)n1` (stereo unspecified), the growth inhibition is 9.25% in assay [1] and 13.5% in assay [2].
Regarding `CCc1nc2ccc(Cl)cn2c1C(=O)NCc1ccc(N2CCC(c3ccc(OC(F)(F)F)cc3)CC2)cc1`, the growth inhibition in assay [1] is 10.2%; in assay [2] it was 2.25%.
The matching figures for `Oc1c(I)cc(I)c2cccnc12`: 99.5% (active) and 94.5% (active).
For `OC[C@H]1O[C@@H](n2c3ccc(Cl)cc3c3c(-c4cc5ccccc5o4)ncnc32)C(O)[C@H]1O` (stereo partly specified), in that order: 10.8% and 18.8%.
Consider `Cc1ccc2[nH]c3c(NCCN(C)C)ncnc3c2c1`, for which the growth inhibition in assay [1] is 2%; in assay [2] it was 0%.
Turning to `O=C(CCC1CCCCC1)Nc1cccc(-c2nnc(-c3ccco3)o2)c1`, the growth inhibition in assay [1] and in assay [2] was 2.5% throughout.
Regarding `CNc1cc(C)nc(C2CN(C(=O)c3n[nH]c4ccccc34)CCO2)c1` (stereo unspecified), the values for the growth inhibition in assay [1] and in assay [2] were 5.75% and 4.5%, respectively.

For the origin of these results see the supplement of paper PMC7556523.
